Hit rate of the full screen: of about 360,000 compounds, about 11,000 (3.1%) were called active. For the sample, actives were picked, then their nearest neighbours and some compounds at random. Unmarked numbers belong to inactive results. No stated cut-off is given here; in the data, active means activity change below about -30%; inactive means the rest.
Target: D(1A) dopamine receptor (Homo sapiens) (UniProt P21728)
Assay: Antagonist of Human D 1 Dopamine Receptor: qHTS
Conditions: HEK293 TREx D1 cells, calcium flux, dopamine EC80; at 10 µM; stronger effect = lower value
Method in brief: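 Allosteric or orthosteric antagonism assessed as attenuation of the calcium response to EC80 dopamine, added 180 s after compound, in induced HEK293 Trex D1 cells loaded with no-wash calcium dye.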
On the % scale 0 is the no-effect control and ±100 the full control effect.

D(1A) dopamine receptor (Homo sapiens), sequence (P21728 whole entry, looked up): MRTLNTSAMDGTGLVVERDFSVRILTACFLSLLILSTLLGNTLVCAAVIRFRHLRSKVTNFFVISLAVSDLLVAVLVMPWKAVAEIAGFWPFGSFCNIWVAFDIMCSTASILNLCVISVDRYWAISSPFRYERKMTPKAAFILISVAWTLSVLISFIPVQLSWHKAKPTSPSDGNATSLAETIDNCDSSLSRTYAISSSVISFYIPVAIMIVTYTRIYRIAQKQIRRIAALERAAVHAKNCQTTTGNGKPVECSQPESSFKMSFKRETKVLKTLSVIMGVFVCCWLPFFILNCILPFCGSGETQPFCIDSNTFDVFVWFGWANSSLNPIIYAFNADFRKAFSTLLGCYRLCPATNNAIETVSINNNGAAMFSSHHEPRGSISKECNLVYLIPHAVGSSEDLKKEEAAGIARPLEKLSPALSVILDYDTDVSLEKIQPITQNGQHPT

Compound	activity change, negative = inhibition
CCOc1ccc(C(=O)Nc2ccc3nc4c(c(Nc5ccccc5OC)c3c2)CCCC4)cc1	-7.4%
COc1ccc(C2C(C#N)=C(/N=C/N3CCOCC3)OC3=C2C(=O)CC(C)(C)C3)cc1OC (centres undefined)	4.71%
CCC(C(=O)OCC(=O)Nc1ccccc1-c1ccccc1)c1ccccc1 (centres undefined)	5.02%
COc1ccccc1Cc1nc2ccccc2nc1SCC(=O)N1CCCc2ccccc21	-2.97%
O=C(c1ccc(Cl)c(Cl)c1)N1CCCC1	-10.9%
Cc1cccc(N2CCN(C(=O)c3ccc(Nc4nc5ccccc5n5nnnc45)cc3)CC2)c1C	-6.91%
CCn1ccnc1CN(C)C(=O)c1cc(COc2ccc(Cl)cc2OC)on1	-3.88%
CCN(c1ccccc1)S(=O)(=O)c1cc(C(=O)NCc2ccccn2)ccc1C	-89.3% (active)
COC(=O)c1ccc(NC(=O)CCc2c(C)nn(-c3ccc(N4CCCC4)nn3)c2C)cc1	-3.84%
CCOc1ccc(NC(=O)N(CCC(C)C)C(C)c2ccco2)cc1 (centres undefined)	-66.3% (active)
NC(=O)C1CCN(C(=O)c2cccc(NC(=O)c3nsc4ccccc34)c2)CC1	7.53%
COC(=O)c1ccc(-c2noc(CN(Cc3ccccn3)CC3CCCO3)n2)cc1 (centres undefined)	-16.4%
CCOC(=O)c1c(CN2CCOCC2)n(-c2ccccc2)c2ccc(O)cc12	2.3%
CC(C)(C)NC(=O)/C(=C/c1cccnc1)NC(=O)c1ccco1	-13.6%
Cn1c(SCc2ccc(F)cc2)nnc1-c1ccncc1	5.13%
Cc1ccc(-n2ncc(C(=O)N(C)Cc3ccccc3)c2-n2cccc2)cc1	-9.92%
COc1ccc(OCc2ccc(-c3nc(C#N)c(N4CCN(c5ccccc5)CC4)o3)o2)cc1	-27.6%
COc1ccc(C(C)=O)cc1COc1ccc(Cl)c(C)c1	0.455%
CCc1ccccc1N(C)C(=O)C1CCCN(c2ncnc3onc(-c4ccc(F)cc4)c23)C1 (centres undefined)	-2.86%
CN(Cc1ccccc1)c1ncnc2onc(-c3ccc(F)cc3)c12	-1.84%
Cc1cccc(N2CCN(c3ccc(C(N)=O)cc3[N+](=O)[O-])CC2)c1C	9.32%
Cc1ccc(-n2c(C)cc(/C=N/Nc3ccc([N+](=O)[O-])cn3)c2C)c(C)c1	-44.1% (active)
CC1CCCN(CCOCCOc2ccccc2-c2ccccc2)C1 (centres undefined)	-48.5% (active)
N#Cc1nc(/C=C/c2ccc(F)cc2)oc1NC1CCCCC1	-1.82%
